Data published in PubChem BioAssay (NCATS).
Inconclusive results are not listed. For part of these data: Measured potencies and affinities stand elsewhere. Calls of active or inactive are those of the source. Numbered stars: 1 amine (or outer) side, 2 acyl side, 3 side chain; on linkers, the order of the positions; unused ones are H or OH. Bridge positions count the residues as written; N and C are the ends. Square brackets hold non-standard residues; d marks the D form. Peptide text beside a SMILES is read from it. I, II: the chains in the order shown. Actinocin(9to1) = Cc1c2oc3c(C)ccc(C(=O)[*:1])c3nc-2c(C(=O)[*:2])c(N)c1=O; NMeV = CN[C@H](C(=O)O)C(C)C; Sar = CNCC(=O)O

Tests used:
[1] = Ebola virus entry assay, green fluorescence channel
[2] = Ebola virus entry assay, blue channel fluorescence
[3] = Ebola virus entry assay, green fluorescence channel; remark: listed apart in the source
[4] = Ebola virus entry assay, ratio channel readout
[5] = Ebola virus entry assay, ratio channel
[6] = Ebola virus entry assay, green channel fluorescence
[7] = Ebola virus entry assay, blue channel fluorescence; remark: listed apart in the source
[8] = Ebola virus entry assay, reporter ratio channel; AC50: Channel type: primary unless noted; outcome: Channel type: primary unless noted
[9] = Ebola virus entry assay, blue channel (ratio component)
[10] = qHTS Assay for Identifying Gametocytocidal Compounds (AID 743244; active = well fitted curve in the direction sought with a large enough effect;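 also: % is scaled to controls: 0 for no effect and ±100 for the full control effect; actives lower the fluorescent signal which means gametocytes are killed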); conditions: P. falciparum 3D7 stage III-V gametocytes, alamarBlue, 72 h; max response: stronger effect = lower value
Outline: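 In this qHTS viability screen, late-stage 3D7 gametocytes are incubated with compound for 72 h, then with alamarBlue for 24 h; reduced resorufin fluorescence marks killing.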

[11] = qHTS profiling of the MIPE4 collection as inhibitors of Plasmodium falciparum (3D7) proliferation (AID 743344);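 also: scaled between DMSO vehicle wells and 0.29 µM artemisinin as full inhibition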; conditions: P. falciparum 3D7 in erythrocytes, SYBR Green DNA fluorescence, 72 h; at 28.5 µM (top of the series) unless noted
Outline: (§1)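 Parasite DNA was quantified by SYBR Green I fluorescence (ex 485, em 535 nm) after overnight lysis in saponin/Triton buffer at room temperature. Cultures at 0.3% parasitemia and 2.5% hematocrit were first exposed to compound for 72 h at 37 C; signals were normalised to artemisinin (0.29 uM) and vehicle wells.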

[12] = qHTS profiling of the MIPE4 collection as inhibitors of Plasmodium falciparum (DD2) proliferation (AID 743345); conditions: P. falciparum Dd2 in erythrocytes, SYBR Green DNA, 72 h; at 28.5 µM (top of the series) unless noted
Outline: as §1

[13] = qHTS profiling of the MIPE4 collection as inhibitors of Plasmodium falciparum (DD2) proliferation (Rep 2) (AID 743346); conditions: P. falciparum Dd2 in erythrocytes, SYBR Green DNA, 72 h; at 28.5 µM (top of the series) unless noted
Outline: as §1

[14] = qHTS profiling of the MIPE4 collection as inhibitors of Plasmodium falciparum (HB3) proliferation (AID 743347);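 also: plate controls were DMSO vehicle wells for no effect and artemisinin wells for full effect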; conditions: P. falciparum HB3 in erythrocytes, SYBR Green DNA, 72 h; at 28.5 µM (top of the series) unless noted
Outline: as §1

[15] = Ebola virus entry assay, blue channel fluorescence; remark: listed apart in the source
For efficacy in this document: 0% is about no effect.

| Compound | efficacy [1] | outcome [2] | outcome [3] | outcome [4] | outcome [5] | outcome [6] | outcome [7] | outcome [8] | outcome [9] | max response [10] | AC50 [5] | AC50 [8] | parasite growth, % of DMSO control [11] | parasite growth remaining, % of DMSO control (lower = more inhibition) [12] | parasite growth, % of control (lower = inhibition) [13] | growth, % of control [14] | outcome [15] |
| --- | --- | --- | --- | --- | --- | --- | --- | --- | --- | --- | --- | --- | --- | --- | --- | --- | --- |
| Nc1ccn([C@@H]2O[C@H](CO)[C@@H](O)C2(F)F)c(=O)n1 | -29.1% (inactive) | inactive | inactive | inactive | inactive | inactive | inactive | inactive | inactive |  |  |  |  |  |  |  |  |
| O=C1NC(c2ccccc2)(c2ccccc2)C(=O)N1COP(=O)(O)O | -16% (inactive) | inactive | inactive | inactive | inactive | inactive | inactive | inactive | inactive |  |  |  |  |  |  |  |  |
| N[C@@H]1C[C@H]1c1ccccc1 | -26.4% (inactive) | inactive | inactive | inactive | inactive | inactive | inactive | inactive | inactive | 21.9% (inactive) |  |  |  |  |  |  |  |
| CC(=O)O[C@]1(C(C)=O)CC[C@H]2[C@@H]3C=C(Cl)C4=CC(=O)[C@@H]5C[C@@H]5[C@]4(C)[C@H]3CC[C@@]21C | 67.4% (inactive) | inactive | inactive | inactive |  |  |  |  | inactive |  | 3.55 µM (active) | 3.55 µM (active) |  |  |  |  |  |
| CCCCc1ncc(/C=C(\Cc2cccs2)C(=O)O)n1Cc1ccc(C(=O)O)cc1 | -11.8% (inactive) | inactive | inactive | inactive | inactive | inactive | inactive | inactive | inactive |  |  |  |  |  |  |  |  |
| NCC1(CC(=O)O)CCCCC1 | -9.69% (inactive) | inactive | inactive | inactive | inactive | inactive | inactive | inactive | inactive | 10.3% (inactive) |  |  | 58.3% | 87.6% | 75.9% | 94.9% |  |
| CC1(C)S[C@@H]2[C@H](NC(=O)[C@H](N)c3ccccc3)C(=O)N2[C@H]1C(=O)O | -14% (inactive) | inactive | inactive | inactive | inactive | inactive | inactive | inactive | inactive |  |  |  |  |  |  |  |  |
| Cc1c2oc3c(C)ccc(C(=O)N[C@@H]4C(=O)N[C@H](C(C)C)C(=O)N5CCC[C@H]5C(=O)N(C)CC(=O)N(C)[C@@H](C(C)C)C(=O)O[C@@H]4C)c3nc-2c(C(=O)N[C@@H]2C(=O)N[C@H](C(C)C)C(=O)N3CCC[C@H]3C(=O)N(C)CC(=O)N(C)[C@@H](C(C)C)C(=O)O[C@@H]2C)c(N)c1=O (I: T[dV]P[Sar][NMeV] / II: T[dV]P[Sar][NMeV]; ester I:1-I:C, II:1-II:C; linker I:N-II:N via Actinocin(9to1)) | 27.3% (inactive) | inactive | inactive | inactive | inactive | inactive | inactive | inactive | inactive |  |  |  |  |  |  |  |  |
| C1N2CN3CN1CN(C2)C3 | 14.5% (inactive) | inactive | inactive | inactive |  | inactive | inactive | inactive | inactive |  |  |  |  |  |  |  |  |
| Cc1nc(-c2ccc(OCC(C)C)c(C#N)c2)sc1C(=O)O | 65.9% (inactive) | inactive | inactive | inactive |  |  | inactive | inactive | inactive |  |  |  |  |  |  |  | inactive |
| O=C1OCCN1/N=C/c1ccc([N+](=O)[O-])o1 | 18% (inactive) | inactive | inactive | inactive | inactive | inactive | inactive | inactive | inactive |  |  |  |  |  |  |  |  |
| O=P1(NCCCl)OCCCN1CCCl (centres undefined) | 14.4% (inactive) | inactive | inactive | inactive |  | inactive | inactive | inactive | inactive | 4.6% (inactive) |  |  | 62.8% | 97.2% | 110% | 107% | inactive |
| CCCCS(=O)(=O)N[C@@H](Cc1ccc(OCCCCC2CCNCC2)cc1)C(=O)O | 9.81% (inactive) | inactive | inactive | inactive |  | inactive | inactive | inactive | inactive |  |  |  |  |  |  |  |  |
| CN(C)C(=N)N=C(N)N | -14% (inactive) | inactive | inactive | inactive | inactive | inactive | inactive | inactive | inactive |  |  |  |  |  |  |  |  |
| CC(c1cc2ccccc2s1)N(O)C(N)=O (centres undefined) | -17.4% (inactive) | inactive | inactive | inactive | inactive | inactive | inactive | inactive | inactive |  |  |  |  |  |  |  |  |
| Cc1ccccc1N1C(=O)c2cc(S(N)(=O)=O)c(Cl)cc2NC1C (centres undefined) | 25.2% (inactive) | inactive | inactive | inactive | inactive | inactive | inactive | inactive | inactive |  |  |  |  |  |  |  |  |
| CCOC(=O)N1CCC(=C2c3ccc(Cl)cc3CCc3cccnc32)CC1 | 62.3% (inactive) | inactive | inactive | inactive |  |  |  |  |  |  | 6.31 µM (active) | 6.31 µM (active) |  |  |  |  |  |
| Cc1cccc(C)c1OCC(C)N (centres undefined) | -20.8% (inactive) | inactive | inactive | inactive | inactive | inactive |  | inactive | inactive |  |  |  |  |  |  |  |  |
| CNS(=O)(=O)Cc1ccc2[nH]cc(CCN(C)C)c2c1 | 17.1% (inactive) | inactive | inactive | inactive | inactive | inactive | inactive | inactive | inactive |  |  |  |  |  |  |  |  |
| COc1cc(Cc2cnc(N)nc2N)cc(OC)c1OC | -22.6% (inactive) | inactive | inactive | inactive |  | inactive | inactive | inactive | inactive |  |  |  |  |  |  |  |  |
| CN(CCOc1ccc(CC2SC(=O)NC2=O)cc1)c1ccccn1 (centres undefined) | -12.2% (inactive) | inactive | inactive | inactive |  | inactive | inactive | inactive | inactive |  |  |  |  |  |  |  |  |
